Reference: PubChem BioAssay (NCATS)
“And” between values parts separate entries of the source, which are not always exact repeats. Equal entries are not always repeated. Inconclusive results are not listed. A number with no mark means an inactive call. The source made the active and inactive calls. Calls come from the whole dose curve; as a rule, active = well fitted cell-killing curve with a large enough effect; inconclusive = small, poorly fitted or top-dose-only effect, or effect the other way; inactive = no such curve, though single readings can be large or run the other way.

Test: Viability qHTS for spleen associated tyrosine kinase inhibitor (SYKi) naive MV4-11 cells (AID 1963823); note: nearly all actives have a fitted effect of over 40% in size
Settings: MV4-11 AML viability, CellTiter-Glo luminescence, 72 h; series mostly up to 45 µM; viability (% of control): at the top concentration
Source text: Department of Medicine, Hematology/Oncology
University Hospital Frankfurt, Germany.
Trials have shown promising clinical activity of the selective SYK inhibitor entospletinib in patients with high expressing HOXA9/MEIS1 acute leukemias. As the development of resistance mechanisms is a common problem in the use of targeted drugs, we performed a chemical library screen to identify drug sensitivities in SYK inhibitor resistant AML cells. […] Glucocorticoids are potent immunosuppressants which work in part by inhibiting the transcription of cytokine genes.
Described herein is a viability screen to look for activity in the SYK inhibitor naive cell line against four NCATS compound libraries (MIPE 5.0, NPC, NPACT, and Kinase) totaling 11372 compounds. Active hits were reacquired for confirmation and further secondary assay testing.
SEQUENCE No. (e.g., 1, 2, 3, etc.); […] (e.g., Cells, Incubation, Reagent, etc.); VALUE; DESCRIPTION.
1; Media; 2uL; white, solid-bottom Corning assay plate.
2; Compounds; 23nL; Echo acoustic dispenser.
3; Cell; 5uL; 500 cells per well.
4: Incubation; 72hr; 37 C, 5% CO2, 95% humidity.
5; Reagent; 3uL; CellTiter-Glo reagent (Promega).
6; Incubation; 10min; room temperature.
7; Detection; Luminescence; ViewLux plate reader (PerkinElmer).
NOTES (numbers refer to Sequence numbers above
1. Quantitative high-throughput screening (qHTS) of small molecule compounds was conducted on naive SYKi MV4-11 cell line.
2. Twenty-three nanoliter of small molecule compounds were added to each assay plates using the Echo acoustic dispenser (Beckman Coulter).
3. Cells were seeded into the assay plates at a final density of 500 cells in 5uL of media per well using the Multi-drop Combi dispenser.
4. Plates were covered with stainless steel gasketed lids and incubated for 72 hours at standard cell culture conditions.
5. Viability was assessed by adding 3uL of CellTiter-Glo detection reagent (Promega).
6. Plates were covered with gasket lids and incubated for 10 minutes at room temperature.
7. Luminescence was measured on a ViewLux plate reader (PerkinElmer).
Potency is the fitted concentration of half-maximal effect.

| SMILES | viability (% of control) | Potency |
| --- | --- | --- |
| CCCCCC[C@@H](CCC)C(=O)O | 96.6% | – |
| C=CC1(C)CC(O)C2(CCC3C(C)(C(=O)O)CCCC3(C)C2=O)C1 (stereo not given) | 53.4% | – |
| CC[C@H](C)C(=O)O[C@H]1C[C@H](O)C=C2C=C[C@H](C)[C@H](CC[C@@H](O)C[C@@H](O)CC(=O)O)[C@H]21 | 62.4% | – |
| OCCc1ccc(O[C@@H]2O[C@H](CO)[C@@H](O)[C@H](O)[C@H]2O)c(O)c1 | 65.8% | – |
| O=C(NCc1nc2ccccc2c(=O)n1-c1ccc(F)cc1)Nc1ccc(Cl)c(C(F)(F)F)c1 | – | 23.1 µM (active) |
| O=C1C[C@@H](c2ccc(O)cc2)Oc2cc(O)ccc21 | – | 11.6 µM (active) |
| C=C1C(=O)O[C@@H]2/C=C(\C)CC/C=C(\C(=O)O[C@@H]3O[C@H](CO)[C@@H](O)[C@H](O)[C@H]3O)CC[C@@H]12 | 65.6% [at 17.3 µM] | – |
| Oc1ccc(O)cc1 | – | 11.9 µM (active) |
| C[C@@H]1CC[C@]2(C(=O)O)CC[C@]3(C)C(=CCC4[C@@]5(C)C[C@@H](O)[C@@H](O)C(C)(C)C5CC[C@]43C)C2[C@]1(C)O (stereo not given in full) | 70.3% [at 17.3 µM] | – |
| COc1cc(/C=C/C(=O)O[C@H]2[C@H](OC(=O)/C=C/c3cc(OC)c(O)c(OC)c3)O[C@H](CO[C@@H]3O[C@H](CO)[C@@H](O)[C@H](O)[C@H]3O)[C@@H](O)[C@@H]2O)ccc1O | 105% [at 17.3 µM] | – |
| CC(C)(O)c1ccc2c(c1)C(O)CC1C(C)(C(=O)O)CCCC21C (stereo not given) | 76.2% | – |
| C[C@H]1[C@H](C)CC[C@]2(C(=O)O[C@@H]3O[C@H](CO)[C@@H](O)[C@H](O)[C@H]3O)CC[C@]3(C(=O)O)C(=CCC4[C@@]5(C)CC[C@H](O[C@@H]6O[C@H](CO)[C@@H](O)[C@H](O)[C@H]6O)C(C)(C)C5CC[C@]43C)[C@H]12 (stereo not given in full) | 69.7% [at 9.25 µM] | – |
| Nc1ccn([C@@H]2CS[C@H](CO)O2)c(=O)n1 | 95.1% | – |
| C=CC1C(OC2OC(CO)C(O)C(O)C2O)OC=C2C(=O)N3C(C(=O)O)Cc4c([nH]c5ccccc45)C3CC21 (stereo not given) | 71.7% [at 17.3 µM] | – |
| CC1(C)O[C@H]2CC(=O)OC[C@]23[C@H]2CC[C@@]4(C)[C@H](c5ccoc5)OC(=O)[C@H]5O[C@]54[C@]2(C)C(=O)C[C@@H]13 | – | inactive |
| CCn1c2ccccc2c2cc(Nc3ccnc(NCCCN4CCOCC4)n3)ccc21 | – | 2.31 µM (active) |
| C/C1=C\CC(C)(C)/C=C/C/C(C(=O)O)=C/CC1 | – | 23.1 µM (active) |
| CC(C)(C)NCC(O)COc1cccc2c1CCC(=O)N2 (stereo not given) | 67.1% | – |
| Nc1nc(O)c(C2=C3C(=Nc4ccccc43)C(=O)NCC2)[nH]1 | – | 0.461 µM (active) |
| O=C1O[C@H](C(O)CO)C(=O)C1=O (stereo not given in full) | 102% | – |

| SMILES | viability (% of control) | Potency |
| --- | --- | --- |
| Cc1c(CCOc2ccc(C(=O)O)cc2)c2cc(Cl)ccc2n1C(c1ccccc1)c1ccccc1 | 70.8% | – |
| COc1ccc(CN2CCN(C(c3ccc(F)cc3)c3ccc(F)cc3)CC2)c(OC)c1OC | – | 15 µM (active) and 14.6 µM (active) |
| OC[C@H]1O[C@@H](OC(CCCCc2ccc(O)cc2)CCc2ccc(O)cc2)[C@H](O)[C@@H](O)[C@@H]1O (stereo not given in full) | 24.7% [at 17.3 µM] | – |
| C[C@@H](Oc1cc(-n2cnc3ccc(OC4CCN(C)CC4)cc32)sc1C(N)=O)c1ccccc1C(F)(F)F | – | 0.0184 µM (active) |
| CN(C)c1ccc(Nc2c3ccc(NC(=O)CCN4CCCC4)cc3nc3cc(NC(=O)CCN4CCCC4)ccc23)cc1 | – | 5.17 µM (active) |
| CCCc1cc(=O)[nH]c(=S)[nH]1 | – | inactive |
| CC(=O)/C=C/C=C1/C2CCC(C2)C1(C)C (stereo not given) | 38.7% | – |
| CC(C)c1cccc(C(C)C)c1NC(=O)Nc1ccc(Sc2ccc([N+](=O)[O-])cc2)cc1 | – | 7.31 µM (active) |
| CC[N+](CC)(CC)CCOc1ccc(/C=C/c2ccccc2)cc1 | 96.4% | – |
| Nc1nc2c(cnn2CCCc2ccc(O)cc2)c2nc(-c3ccco3)nn12 | 73.2% | – |
| CCC(C)CC(=O)OC1C(=O)C(CO)=CC(O)C1C(C)C (stereo not given) | – | 2.59 µM (active) |
| Cc1nc2cc(-c3cc(F)cc(C#N)c3)ccc2s1 | 72.5% | – |
| C#CCN[C@@H]1CCc2ccccc21 | – | inactive |
| CCN(Cc1cccnc1)C(=O)CN(c1ccc(OC)nc1)S(=O)(=O)c1ccccc1C | 79.1% | – |
| CC#CC(=O)Nc1ccc2ncnc(Nc3cccc(Br)c3)c2c1 | – | 1.46 µM (active) |
| C[C@H]1CC(=O)Nc2cccc(-c3cnn(C(C)(C)C)c3)c2N1 | 69.9% | – |
| CC(C)(Sc1cc(C(C)(C)C)c(O)c(C(C)(C)C)c1)Sc1cc(C(C)(C)C)c(O)c(C(C)(C)C)c1 | 68.1% | – |
| COC(=O)CCC(=O)OC[C@]1(C)CCC[C@@]2(C)C3CC[C@]4(C)C=CC3(CCC12)C4 (stereo not given in full) | 75.2% [at 17.3 µM] | – |
| Cc1oc(-c2ccccc2)nc1CCC(=O)c1ccc(CC2SC(=O)NC2=O)cc1 (stereo not given) | 52% | – |
| CN1CCCC(n2nc(Cc3ccc(Cl)cc3)c3ccccc3c2=O)CC1 (stereo not given) | – | 10.6 µM (active) |
